Compounds without any hit were thinned out: in the full panel of roughly 83,000, 20% have a hit.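 Percent growth is the endpoint: 0 to 100 indicates growth inhibition (40 means 60% inhibition), 0 means no net growth, and negative values indicate cell death.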 Values without a mark were called inactive. Active and inactive are the calls of the source. Rule for the calls: active = growth percent below 10; inactive = the rest.
The compounds below were run on DU-145 prostate (assay: NCI-60 one-dose screen, 48 h (100 = growth as untreated, 0 = no growth, -100 = all killed)). Conditions: 10 µM unless noted.
For `CC(=O)Nc1ccc2c(c1)Cc1c(F)cccc1-2`, the growth was 102%.
`COc1ccc(-c2cncnc2N)cc1OC` showed a growth of 114%.
`CN(C)c1ccc2cc(-c3ccc(Cl)c(Cl)c3)c(N)nc2c1` gave a growth of 56.2%.
Compound `O=C(Nc1ccccn1)[C@H](O)[C@@H](O)C(=O)N1CCOCC1` has a growth of 106%.
In the case of `O=C(NC(=S)Nc1ccc(-c2nc3ccccc3[nH]2)cc1)c1ccc2ccccc2c1`, the growth is reported as 18.8%.
For `CCCCCCN(CCCCCC)CC(O)c1cccc2ccc(Cl)cc12` (stereo not drawn), the growth was 61.8%.
Compound `Cc1ccc(S(=O)(=O)N(CC[C@@H]2C[C@H]2c2cc3ccccc3o2)C(=O)NC2CCCCC2)cc1` has a growth of 107%.
`Clc1ccc2[nH]c3c(NCCCN4CCOCC4)ncnc3c2c1` was tested, and the growth was 87.3%.
`Fc1ccc(Nc2ccc3cc(OCCCN4CCOCC4)ccc3n2)cc1F` showed a growth of 64.2%.
`CNC(=O)NCC1OC(n2cnc3c(NC(=O)Nc4ccccc4)ncnc32)C2OC(C)(C)OC12` (stereo not drawn) was tested, and the growth was 93.7%.
For `CCN(CC)CCOC(=O)Nc1ccccc1Cl`, the growth was 107%.
With `N=C(N)c1ccc(-c2ccc(-c3ccc(Cl)c(Cl)c3)o2)cc1` the growth was 3.63% (active).
In the case of `Cc1[nH]c(-c2nc3ccccc3[nH]2)c(C)c1C(=O)N1CCc2sccc2C1`, the growth is reported as 102%.
`CC(C)(C)c1ccc(C(=O)Nc2sc3c(c2C(N)=O)CCC(=O)C3)cc1` was tested, and the growth was 24.7%.
`Cc1nc(Nc2ccccn2)sc1C(=O)/C=C/c1ccc(Br)cc1` was tested, and the growth was 66.7%.
In the case of `C/C(=N\NC(=O)Cn1c(-c2ccc(S(C)(=O)=O)cc2)nc2cc(Cl)ccc21)c1ccc(Cl)cc1`, the growth is reported as 90%.
With `CCOC(=O)c1c(C)[nH]c(C(=O)CCC(=O)OC)c1C` the growth was 100%.
For `C=C1C(=O)O[C@H]2[C@H]1CC/C(COC(=O)NCc1ccc(Cn3c(=O)sn(CCCCl)c3=O)cc1)=C\CC[C@@]1(C)O[C@@H]21`, the growth was 8.01% (active).
In the case of `COc1cc(C2C=C(c3cccc(NC(C)=O)c3)Nc3ncnn32)cc(OC)c1OC` (stereo not drawn), the growth is reported as 2.4% (active).
`O=C(Oc1ccc[nH]c1=O)c1cc([N+](=O)[O-])cc([N+](=O)[O-])c1` gave a growth of 123%.
In the case of `COc1ccc(Oc2nc(Nc3ccc(N4CCOCC4)nc3)ncc2NC(=O)c2cc(OC)cc(OC)c2)cc1`, the growth is reported as 89.6%.
`COC(=O)c1ccc2oc(NC(=O)c3ccc(N4CCOCC4)c([N+](=O)[O-])c3)nc2c1` gave a growth of 102%.
With `O=C1Nc2ccccc2/C1=N/N=C/c1ccc(OC2OC(CO)C(O)C(O)C2O)cc1` (stereo not drawn) the growth was 114%.
With `C=CC(=O)Nc1cccc(C)c1Nc1cc(-c2cccnc2Cc2c(C)c(OC)cc(OC)c2C)ncn1` the growth was 11.4%.
For `OC(COc1cccc2ccccc12)CN1CCN(c2ccccc2)CC1` (stereo not drawn), the growth was 109%.
`CC(=O)Nc1cccc(C2=CC(c3ccc(C)cc3)n3ncnc3N2)c1` (stereo not drawn) gave a growth of 102%.
For `O=C(CC12CC3CC(CC(C3)C1)C2)NCCOCCOCCNC(=O)c1cc2c(o1)C(=O)c1ccccc1C2=O`, the growth was -95.7% (active).
For `N=C(N)c1ccc(-c2ccc(/C=C/c3ccccc3)s2)cc1`, the growth was 1.59% (active).
`CNC1(C#N)CCN(Cc2ccccc2)CC1` showed a growth of 113%.
With `O=C(/C=C/C12c3ccccc3C(c3ccccc31)C1C(=O)N(c3ccccc3)C(=O)C12)c1ccc(Cl)cc1` (stereo not drawn) the growth was 21.8%.
Work on `CCNCCNc1cc(-c2ccc(Cl)cc2)c(C#N)c2nc3ccccc3n12` yielded a growth of 26.4%.
In the case of `CN(C)c1ccc2cc(-c3ccccc3F)c(N)nc2c1`, the growth is reported as 17.1%.
Compound `O=C1Nc2ccccc2/C1=N/N=C/c1c[nH]c2ccccc12` has a growth of 58.3%.
For `COc1ccc(/C=C(\C#N)n2nnc3ccccc32)cc1`, the growth was -5.07% (active).
In the case of `N#Cc1c(Oc2ccc([N+](=O)[O-])cc2)nc2sc3cc(Cl)ccc3n2c1=N`, the growth is reported as 105%.
In the case of `O=C(NCCOCCOCCOCCNC(=O)c1cc2c(o1)C(=O)c1ccccc1C2=O)NC12CC3CC(CC(C3)C1)C2`, the growth is reported as -96% (active).
With `O=C(Oc1ccc([N+](=O)[O-])cc1)c1ccc(CBr)cc1` the growth was 107%.
Compound `CCn1c(Sc2nnc(NC(=O)CCN3CCCC3)s2)nc2c1c(=O)n(C)c(=O)n2C` has a growth of 104%.
`CC(=[N-])N1CCC[C@@H](Nc2c3ccccc3nc3ccccc23)C1.[Cl][Pt].[NH-]CCC[NH-]` was tested, and the growth was 5.94% (active).

What follows are compounds tested on K-562 leukemia in the same assay as above. Conditions: 10 µM unless noted.
`CC(=O)Nc1ccc2c(c1)Cc1c(F)cccc1-2` was tested, and the growth was 120%.
For `COc1ccc(-c2cncnc2N)cc1OC`, the growth was 103%.
With `CN(C)c1ccc2cc(-c3ccc(Cl)c(Cl)c3)c(N)nc2c1` the growth was 12.1%.
In the case of `O=C(Nc1ccccn1)[C@H](O)[C@@H](O)C(=O)N1CCOCC1`, the growth is reported as 115%.
Work on `O=C(NC(=S)Nc1ccc(-c2nc3ccccc3[nH]2)cc1)c1ccc2ccccc2c1` yielded a growth of 59.9%.
`CCCCCCN(CCCCCC)CC(O)c1cccc2ccc(Cl)cc12` (stereo not drawn) showed a growth of 32.9%.
In the case of `Cc1ccc(S(=O)(=O)N(CC[C@@H]2C[C@H]2c2cc3ccccc3o2)C(=O)NC2CCCCC2)cc1`, the growth is reported as 91.1%.
`Clc1ccc2[nH]c3c(NCCCN4CCOCC4)ncnc3c2c1` gave a growth of 31.6%.
With `Fc1ccc(Nc2ccc3cc(OCCCN4CCOCC4)ccc3n2)cc1F` the growth was -12% (active).
`CNC(=O)NCC1OC(n2cnc3c(NC(=O)Nc4ccccc4)ncnc32)C2OC(C)(C)OC12` (stereo not drawn) was tested, and the growth was 90.4%.
`CCN(CC)CCOC(=O)Nc1ccccc1Cl` showed a growth of 94.8%.
With `N=C(N)c1ccc(-c2ccc(-c3ccc(Cl)c(Cl)c3)o2)cc1` the growth was -30.2% (active).
`Cc1[nH]c(-c2nc3ccccc3[nH]2)c(C)c1C(=O)N1CCc2sccc2C1` gave a growth of 82.9%.
For `CC(C)(C)c1ccc(C(=O)Nc2sc3c(c2C(N)=O)CCC(=O)C3)cc1`, the growth was 4.82% (active).
Work on `Cc1nc(Nc2ccccn2)sc1C(=O)/C=C/c1ccc(Br)cc1` yielded a growth of 13.3%.
For `C/C(=N\NC(=O)Cn1c(-c2ccc(S(C)(=O)=O)cc2)nc2cc(Cl)ccc21)c1ccc(Cl)cc1`, the growth was 62.9%.
In the case of `CCOC(=O)c1c(C)[nH]c(C(=O)CCC(=O)OC)c1C`, the growth is reported as 102%.
With `C=C1C(=O)O[C@H]2[C@H]1CC/C(COC(=O)NCc1ccc(Cn3c(=O)sn(CCCCl)c3=O)cc1)=C\CC[C@@]1(C)O[C@@H]21` the growth was 0.0582% (active).
`COc1cc(C2C=C(c3cccc(NC(C)=O)c3)Nc3ncnn32)cc(OC)c1OC` (stereo not drawn) gave a growth of 23.6%.
In the case of `O=C(Oc1ccc[nH]c1=O)c1cc([N+](=O)[O-])cc([N+](=O)[O-])c1`, the growth is reported as 87.1%.
In the case of `COc1ccc(Oc2nc(Nc3ccc(N4CCOCC4)nc3)ncc2NC(=O)c2cc(OC)cc(OC)c2)cc1`, the growth is reported as 49.8%.
In the case of `COC(=O)c1ccc2oc(NC(=O)c3ccc(N4CCOCC4)c([N+](=O)[O-])c3)nc2c1`, the growth is reported as 84.6%.
`O=C1Nc2ccccc2/C1=N/N=C/c1ccc(OC2OC(CO)C(O)C(O)C2O)cc1` (stereo not drawn) showed a growth of 98.3%.
For `C=CC(=O)Nc1cccc(C)c1Nc1cc(-c2cccnc2Cc2c(C)c(OC)cc(OC)c2C)ncn1`, the growth was -11.1% (active).
`OC(COc1cccc2ccccc12)CN1CCN(c2ccccc2)CC1` (stereo not drawn) showed a growth of 114%.
`CC(=O)Nc1cccc(C2=CC(c3ccc(C)cc3)n3ncnc3N2)c1` (stereo not drawn) was tested, and the growth was 86.2%.
In the case of `O=C(CC12CC3CC(CC(C3)C1)C2)NCCOCCOCCNC(=O)c1cc2c(o1)C(=O)c1ccccc1C2=O`, the growth is reported as 1.74% (active).
For `N=C(N)c1ccc(-c2ccc(/C=C/c3ccccc3)s2)cc1`, the growth was -27.7% (active).
Work on `CNC1(C#N)CCN(Cc2ccccc2)CC1` yielded a growth of 104%.
Compound `O=C(/C=C/C12c3ccccc3C(c3ccccc31)C1C(=O)N(c3ccccc3)C(=O)C12)c1ccc(Cl)cc1` (stereo not drawn) has a growth of 18.2%.
`CCNCCNc1cc(-c2ccc(Cl)cc2)c(C#N)c2nc3ccccc3n12` was tested, and the growth was -48.1% (active).
`CN(C)c1ccc2cc(-c3ccccc3F)c(N)nc2c1` was tested, and the growth was 13.5%.
With `O=C1Nc2ccccc2/C1=N/N=C/c1c[nH]c2ccccc12` the growth was 80.2%.
Work on `COc1ccc(/C=C(\C#N)n2nnc3ccccc32)cc1` yielded a growth of 15%.
For `N#Cc1c(Oc2ccc([N+](=O)[O-])cc2)nc2sc3cc(Cl)ccc3n2c1=N`, the growth was 118%.
In the case of `O=C(NCCOCCOCCOCCNC(=O)c1cc2c(o1)C(=O)c1ccccc1C2=O)NC12CC3CC(CC(C3)C1)C2`, the growth is reported as 7.09% (active).
`O=C(Oc1ccc([N+](=O)[O-])cc1)c1ccc(CBr)cc1` showed a growth of 86.7%.
Compound `CCn1c(Sc2nnc(NC(=O)CCN3CCCC3)s2)nc2c1c(=O)n(C)c(=O)n2C` has a growth of 102%.
For `CC(=[N-])N1CCC[C@@H](Nc2c3ccccc3nc3ccccc23)C1.[Cl][Pt].[NH-]CCC[NH-]`, the growth was 19.2%.

— PubChem BioAssay (NCI)
